# Compounds with a hit are over-represented: about 19% of the library has one in this group of screens.
# Shiga toxin inh: A qHTS for Small Molecule Inhibitors of Shiga Toxin. Vero cells, Shiga toxin protein synthesis inhibition reporter. inhibition, % at 38.7 µM. actives 9.2% (n = 290,000); in the data active = inhibition mostly above about 28%, no sharp cut-off; inactive = mostly below about 43%; note: 0% is about no effect
# Marburg entry inh: qHTS for inhibitors of binding or entry into cells for Marburg Virus. Marburg virus pseudotyped entry inhibition, cell reporter. Potency, µM (series often up to 37.8 µM), inactives show at the top dose activity change, negative = inhibition, actives largely listed as inhibitors. actives 1.8% (n = 300,000); calls by dose curve; tested in HEK293 cells; note: potency is the fitted concentration of half-maximal effect; % is set by controls: 0 for no effect and ±100 for the full control effect
# Pf growth 96h: Primary qHTS for delayed death inhibitors of the malarial parasite plastid, 96 hour incubation | P. falciparum luciferase reporter growth, 96 h | Potency, µM (series often up to 28.7 µM), for the others: at the highest dose activity change, negative = inhibition, actives largely listed as inhibitors | actives 6.9% (n = 320,000); note: potency is the fitted concentration of half-maximal effect; % is set by controls: 0 for no effect and ±100 for the full control effect
#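 Infected RBCs, 2% Hct / 0.05% parasitemia final; luciferase-reporter P. falciparum; cpd 96 h, 37 C, 5% CO2; luciferase detection reagent; luminescence.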
# CHX counter: Cycloheximide Counterscreen for Small Molecule Inhibitors of Shiga Toxin; cell reporter, cycloheximide protein synthesis inhibition counterscreen; max response, %; actives 12% (n = 300,000); AID 2314, 2010; in the data active = max response mostly above about 13%, no sharp cut-off; inactive = mostly below about 14%; note: read at 38.3 µM for the half of the compounds with a filed dose; 0% is about no effect
# Pf growth 48h: Primary qHTS for delayed death inhibitors of the malarial parasite plastid, 48 hour incubation; actives 5.9% (n = 310,000); P. falciparum luciferase growth in erythrocytes, 48 h; Potency, µM (top dose mostly 28.7 µM), for the others: top-dose activity change, negative = inhibition, hits mostly inhibitors; AID 504832, 2011; note: potency is the fitted concentration of half-maximal effect; % is set by controls: 0 for no effect and ±100 for the full control effect
#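 Luminescence readout; reporter = integrated firefly luciferase in P. falciparum. RBC culture at 2% hematocrit, 0.1% parasitemia final, 37 C/5% CO2; decreased signal taken as growth inhibition.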
# LASV entry inh: qHTS for Inhibitors of binding or entry into cells for Lassa Virus | AID 540256, 2011 | Lassa virus pseudotype entry inhibition, cell reporter | actives 1.2% (n = 300,000) | Potency, µM (titrated, usually from 37.9 µM), without a hit: top-dose activity change, negative = inhibition, usual class: inhibitors; calls by dose curve; tested in HEK293 cells; note: potency is the fitted concentration of half-maximal effect; % is set by controls: 0 for no effect and ±100 for the full control effect; nearly all actives have a fitted effect of over 50% in size
# An asterisk follows results filed as active; i = inactive; ? = inconclusive; nt = not tested or not shown; ! = a repeat was not active; [ ] = remark or other dose. Unless noted, calls come from the whole dose curve; as a rule, active = well fitted inhibition curve with a large enough effect; inconclusive = small, poorly fitted or top-dose-only effect, or another doubt; inactive = no such curve, though single readings can be large or run the other way.
SMILES,Shiga toxin inh,Marburg entry inh,Pf growth 96h,CHX counter,Pf growth 48h,LASV entry inh
Cc1ccc(NC(=O)NC(=O)N(c2ccccc2)S(C)(=O)=O)cc1,50*,1%,-20%,27*,11%,20%
Cc1cnc(CN(C)C(=O)c2ccc3oc(Cc4ccc(Cl)cc4)nc3c2)[nH]1,-14,nt,4%,-1,?,nt
COc1ccccc1C(=O)NCCN1CCN(C(=O)c2ccccc2OC)CC1,-5,-26%,486%,-4,-15%,-23%
CCN(c1ccccc1)S(=O)(=O)c1ccc(OC)c(NC(=O)c2c(C)noc2C)c1,nt,-5%,18%,nt,23%,-11%
COc1cccc(C(=O)/C=C/Nc2cccc(O)c2)c1,-10,?,240%,-1,nt,2.9µM*
CC1=C(C(=O)Nc2ccc(C)cn2)C(c2cnn(C)c2)C2=C(CCCC2=O)N1 (stereo unspecified),14,1%,-4%,-2,25%,2%
Cc1[nH]c2ccccc2c1C(=O)/C=C\c1ccccc1Cl,24*,?,-27%,36*,53%,-13%
CCCCOc1ccccc1CC1C(=O)Nc2ccc(Br)cc21 (stereo unspecified),nt,?,nt,nt,nt,-12%[46.1 µM]
CCCCC1(Cc2cccc([N+](=O)[O-])c2)C(=O)N(c2ccccc2)N(c2ccccc2)C1=O,-11,16µM*,?,-3,3.7µM*,?
O=C(NC(=S)NCCO)c1sc2ccccc2c1Cl,111*,nt,-11%,51*,268%,nt
O=C(NC1CCN(Cc2ccccc2)CC1)c1ccc2c(c1)[nH]c(=O)n2Cc1ccc(F)cc1,-10,2.8µM*,74%,-3,-4%,?
N#C/C(=C\c1ccc(N2CCOCC2)c([N+](=O)[O-])c1)c1nc2ccccc2[nH]1,13,?,?,13*,?,?
CCOC(=O)C1=C(C)n2c(s/c(=C/c3cccc([N+](=O)[O-])c3)c2=O)=NC1c1ccc(O)c(OC)c1 (stereo unspecified),-2,?,nt,-4,2.9µM*,?
COC(=O)C1=C(C)N(Cc2ccccc2)C(=NCCCCO)N[C@H]1CCc1ccccc1,-3,nt,3.7µM*,-3,?,nt
COc1ccc(C)cc1S(=O)(=O)N(C)CC(=O)N1CCN(C)CC1,-16,9%,21%,-3,nt,?
O=C1N=C(N2CCCCC2)S/C1=C\c1ccncc1,-11,?,?,-2,?,-14%
O=C(/C=C/Nc1ccccc1C(F)(F)F)c1ccco1,59*,?,-9%,44*,105%,?
O=S(=O)(Nc1nc2ccccc2nc1NCc1ccco1)c1ccc(Cl)cc1,11,?,17%,1,-3%,?
COc1ccc(N(C(=O)CNC(=O)c2ccco2)C(C(=O)NC2CCCC2)c2ccncc2)cc1 (stereo unspecified),15,-6%[46.1 µM],2.6µM*,11,11%,?
O=[N+]([O-])c1cc(Cl)c(Cl)cc1Cl,nt,nt,?,nt,24%,nt
CCN(CC)CCN(Cc1cc2cccc(C)c2[nH]c1=O)C(=S)Nc1ccccc1,18,?,8%,8,12µM*,7%
CC1(C)CC(=O)C=C(Nc2ccc3c(c2)OCCO3)C1,50,1%,-2%,52*,26%,5%
CCCc1cc(=O)oc2cc(C)cc(OCC(=O)Nc3cccnc3)c12,-10,nt,0.093µM*,-3,0.15µM*,nt
O=C1/C(=C/c2cccc([N+](=O)[O-])c2)N2CCC1CC2,7,?,277%,7,-7%,7%
COC(=O)Cc1cc(=O)[nH]c(Nc2nc3ccccc3o2)n1,31*,19%,32%,17*,11%,15%
SMILES,Shiga toxin inh,Marburg entry inh,Pf growth 96h,CHX counter,Pf growth 48h,LASV entry inh
CC1(C)CC(=O)C(C=Nc2ccccc2Sc2ccccc2)=C(O)C1,-15,13%,25%,13,-1%,?
CC12CCC(C(=O)OC3CCCCC3)(OC1=O)C2(C)C (stereo unspecified),-5,nt,12µM*,-2,31%,nt
CCOC(=O)N1CCN(C(=O)c2cc(COc3ccc4ncccc4c3)on2)CC1,-8,?,i,-2,?,-13%[46.1 µM]
O=S(=O)(c1ccc(Cl)c(S(=O)(=O)N2CCCC2)c1)N1CCCC1,-12,?,28%,1,-2%,-23%
Cc1sc2nc3ccc(NCc4ccco4)nn3c(=O)c2c1C,-9,-12%,-3%,5,3%,-4%
CCC1=Nc2cc(C(=O)N3CCCCC3)ccc2Sc2ccc(C)cc21,5,nt,3%,3,?,nt
CC(=O)Nc1ccc(/C(C)=N/NC(=O)c2ccccc2Cl)cc1,50*,?,-29%,29*,15%,-14%
COc1ccc(OC)c(C(=O)/C=C/c2ccccc2C(F)(F)F)c1,9,?,?,-2,?,?
CC(C)C[C@H](NC(=O)c1nc[nH]c1C(=O)N[C@@H](CC(C)C)C(=O)OC(C)(C)C)C(=O)OC(C)(C)C,-5,nt,8.3µM*,-2,6.6µM*,nt
CCCCCCCC/C=C\CCCCCCCC(=O)NCCc1ccc(O)c(O)c1,nt,4.5µM*,?,nt,10µM*,9.2µM*
Cc1ccccc1NC(=O)Cc1nc(COC(=O)c2cccc([N+](=O)[O-])c2)cs1,-3,1%,4.1µM*,1,-9%,3%
C=CCNc1nc(N)c(C(=O)Nc2cc(C)on2)s1,38*,-2%,nt,19*,115%,-1%
O=C(N=C1c2ccccc2CN1c1ccc(F)c(F)c1)c1cccnc1,39,?,8%,29*,?,15%
C=CCN1C[C@@H](C)N(C(c2ccc(C(=O)N(CC)CC)cc2)c2cccc(OC)c2)C[C@@H]1C (stereo partly specified),nt,nt,7%,nt,1.7µM*,nt
Cc1nnc(-c2ccccc2)nc1N1CCOCC1,-11,-15%,62%,-2,13%,12%
CC(C)=CCNc1ncnc2c1c(C#N)cn2C1OC(CO)C(O)C1O (stereo unspecified),nt,-5%,nt,nt,nt,-3%
Clc1ccc([C@H](Cn2ccnc2)OCc2c(Cl)cccc2Cl)c(Cl)c1,nt,nt,2µM*,nt,6.4µM*,nt
NS(=O)(=O)c1ccc(CNC(=S)NC2CC2)cc1,22,0%[46.1 µM],2.1µM*,3,28%,-7%
Cc1cc(O)cc2c1C(c1ccc(F)cc1)CC1(CC(C)(C)NC(=S)N1)O2 (stereo unspecified),8,-9%[46.1 µM],30%,-8,?,?
O=C(NC(=S)NN1CCCCC1c1cccnc1)c1ccc(Br)cc1 (stereo unspecified),27,7%,?,11,0%,12%
CCOC(=O)N1CCN(Cc2c(O)ccc3ccccc23)CC1,-7,10%[46.1 µM],25%,-7,90%,-17%[46.1 µM]
Cc1ccccc1Cn1cnc2c(cnn2C(C)(C)C)c1=O,-8,-5%,28%,-1,36%,?
COc1ccc(C(=O)C2CCCN(C3CSCCSC3)C2)c(OC)c1 (stereo unspecified),-11,?,42%,-2,?,-15%[46.1 µM]

# Screens: PubChem, National Center for Advancing Translational Sciences (NCATS)
